Calls of active or inactive are those of the source. Unless noted, the rule behind the calls is not given here.

Experimental findings from PubChem BioAssay are described below.

Assay [1] is described as follows: HepG2 liver cancer cell viability effects, profiling panel, resazurin fluorescence, 24 h, PK04 Diversity Set (AID 1172). Note: test concentration not given here. The settings on record: higher = more signal. (In general: Resazurin is reduced to fluorescent resorufin, in cell work by metabolically active cells.)
Assay [2] in a line: basal S. cerevisiae growth modulation, no modifier, primary screen, OD600, strain BY4716, 24 h, basal condition (AID 1173). The settings on record: OD600, 24 h, higher = more signal, called active from +8 up or from −8 down.
A short description of assay [3]: MM1S myeloma cell viability, profiling panel, resazurin fluorescence, basal, 24 h, PK04 Diversity Set (AID 1174).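 Note: MM1S multiple myeloma cell line; test concentration not given here.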 The settings on record: higher = more signal, called active from +8 up or from −8 down.
For assay [4], the target named is Dihydroorotate dehydrogenase (quinone), mitochondrial (Plasmodium falciparum (isolate 3D7)) (UniProt Q08210). Description: PfDHODH enzyme inhibitors, primary screen, biochemical, C-terminal His tag, absorbance 600 nm (AID 1175).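 Note: recombinant parasite enzyme with a five histidine tag at its C terminus; test concentration not given here.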 The settings on record: DCIP absorbance 600 nm, higher = more signal, called active from +8 up or from −8 down.
A short description of assay [5]: P. aeruginosa biofilm formation inhibitors, primary screen, strain PAO1, LB-PBS medium, absorbance 600 nm (AID 1176). Note: test concentration not given here. The settings on record: P. aeruginosa PAO1 growth/biofilm, A600, 12 h; higher = more signal.
Assay [6] in a line: S. cerevisiae RM11-1a growth modifiers, primary screen, strain RM11-1a, OD600, basal, 24 h (AID 1177).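 Note: cultures grown under basal conditions with no added stressor; test concentration not given here.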 The settings on record: OD600, 24 h, higher = more signal, called active from +8 up or from −8 down.
Assay [7] in a line: E. coli acrAB mutant growth effects, primary screen, E. coli filamentation inducers, strain DRC39, OD650, 24 h (AID 1178).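 Note: growth measured as culture turbidity by optical density at 650 nm; test concentration not given here.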 The settings on record: higher = more signal, called active from +8 up or from −8 down.
Assay [8] in a line: E. coli acrAB mutant growth effects, primary screen, E. coli filamentation inducers, strain DRC39, OD650, 48 h (AID 1179).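 Note: screen aims at cell division blockers that make cells filament.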 The settings on record: E. coli DRC39 delta-acrAB growth, higher = more signal, called active from +8 up or from −8 down.
A short description of assay [9]: RPMI8226 myeloma cell viability, profiling panel, resazurin fluorescence, basal, 24 h, PK04 Diversity Set (AID 1180).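 Note: RPMI8826 multiple myeloma cell line at 5000 cells per well; test concentration not given here.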 The settings on record: higher = more signal.
In assay [10] the target is E3 ubiquitin-protein ligase XIAP (Homo sapiens) (UniProt P98170). The assay is described as follows: XIAP binders, primary screen, biophysical, small-molecule microarray, fluorescence 635 nm (AID 1181).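 Note: score merges 667 nm emission and signal to noise over triplicate slides.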 The settings on record: small-molecule microarray binding, higher = more signal.
Sequence of E3 ubiquitin-protein ligase XIAP (Homo sapiens) (P98170 whole entry, looked up): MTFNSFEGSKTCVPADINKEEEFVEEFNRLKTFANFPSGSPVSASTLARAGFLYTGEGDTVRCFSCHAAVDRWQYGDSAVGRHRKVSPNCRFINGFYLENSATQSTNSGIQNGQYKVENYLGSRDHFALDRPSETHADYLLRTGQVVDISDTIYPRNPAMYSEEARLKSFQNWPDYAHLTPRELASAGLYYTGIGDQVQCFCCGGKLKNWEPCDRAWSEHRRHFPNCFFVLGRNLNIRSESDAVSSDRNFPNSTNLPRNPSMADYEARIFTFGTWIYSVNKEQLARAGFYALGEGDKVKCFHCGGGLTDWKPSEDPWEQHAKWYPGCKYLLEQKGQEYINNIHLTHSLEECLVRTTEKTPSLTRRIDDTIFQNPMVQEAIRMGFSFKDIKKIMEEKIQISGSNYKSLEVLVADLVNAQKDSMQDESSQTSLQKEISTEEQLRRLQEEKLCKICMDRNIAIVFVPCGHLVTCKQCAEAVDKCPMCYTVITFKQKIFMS

Sequence of Dihydroorotate dehydrogenase (quinone), mitochondrial (Plasmodium falciparum (isolate 3D7)) (Q08210 whole entry, looked up): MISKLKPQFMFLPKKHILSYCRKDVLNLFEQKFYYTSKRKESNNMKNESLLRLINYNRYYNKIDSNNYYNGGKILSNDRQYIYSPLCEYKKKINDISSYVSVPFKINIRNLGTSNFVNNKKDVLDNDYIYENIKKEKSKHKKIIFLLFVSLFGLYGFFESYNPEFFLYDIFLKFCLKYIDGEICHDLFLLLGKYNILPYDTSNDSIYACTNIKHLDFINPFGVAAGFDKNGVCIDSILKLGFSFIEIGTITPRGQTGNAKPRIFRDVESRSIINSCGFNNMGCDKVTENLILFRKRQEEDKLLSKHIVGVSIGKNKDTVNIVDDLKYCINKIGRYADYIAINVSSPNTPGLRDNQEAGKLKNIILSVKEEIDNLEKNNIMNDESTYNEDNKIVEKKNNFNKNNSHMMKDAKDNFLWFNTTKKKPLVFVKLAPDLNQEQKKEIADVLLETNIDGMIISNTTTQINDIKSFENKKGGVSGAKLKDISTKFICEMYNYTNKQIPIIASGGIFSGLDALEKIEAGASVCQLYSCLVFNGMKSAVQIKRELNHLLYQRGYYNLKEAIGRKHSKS

With `C=C/C=C/[C@@H]1C(=C)CN([C@@H](Cc2ccccc2)C(=O)OC)[C@H]1[C@@H](O)Cc1ccccc1`, the z-score in assay [1] is 0.779; in assay [2] it was -1.03 (inactive); in assay [3] it was -0.196 (inactive); in assay [5], 0.106 (inactive); in [6] it was 0.774 (inactive); in [7], 0.18 (inactive). Also, the z-score in assay [8] is -0.45 (inactive); in assay [9], -0.697. For the same molecule, the composite z-score in assay [4] was 0.0865 (inactive); in [10] it was -0.0349.

`CC=CC(O)C1C=CC2C(=O)NC(=O)C2N1Nc1ccccn1` (stereo not given): the z-score in assay [1] is -1.45; in assay [2] it was 0.866 (inactive); in assay [3], -0.949 (inactive); in assay [5], 0.667 (inactive); in assay [6], 1.83 (inactive); in [7], -0.837 (inactive). Also, the z-score in assay [8] is 0.272 (inactive); in assay [9], -0.349. Further, the values for the composite z-score in assay [4] and in [10] were 0.434 (inactive) and -0.031, respectively.

Consider `C=C[C@H](C)[C@H](OC(=O)Nc1ccc(OC)cc1)c1ccc(OCCO)cc1`, for which the z-score in assay [1] is -0.178; in assay [2], -5.91 (inactive); in assay [3] it was 1.69 (inactive); in assay [5], 0.413 (inactive); in assay [6] it was -0.354 (inactive); in assay [7], 1.43 (inactive). For the same molecule, the z-score was 0.465 (inactive) in [8] and 0.603 in [9]. Further, the composite z-score was -0.285 (inactive) in [4] and 0.34 in [10].

Consider `C=C(C)[C@@H]1CC=C(C(O)C2C=CC3C(=O)N(c4ccccc4)C(=O)C3N2Nc2ccc(C#N)cc2)CC1` (stereo not given in full), for which the z-score was -1.12 in [1]; -0.111 (inactive) in assay [2]; -0.591 (inactive) in assay [3]; 1.8 (inactive) in assay [5]; 0.556 (inactive) in assay [6]; -0.688 (inactive) in assay [7]. For the same molecule, the figures for the z-score in assay [8] and in assay [9] were -0.906 (inactive) and 0.0852, respectively. The composite z-score in assay [4] was 0.0143 (inactive); in assay [10], 0.169.

Turning to `CO[C@H]1O[C@H](CO)[C@@H](OC(=O)c2ccc(Br)cc2)[C@@H]2OC(=O)[C@H](Cc3ccccc3)C/C=C/C[C@@H](Cc3ccccc3)C(=O)O[C@@H]12`, the z-score in [1] was 0.722; in assay [2], -2.04 (inactive); in [3], -1.33 (inactive); in assay [5] it was -0.124 (inactive); in [6], -1.42 (inactive); in assay [7] it was 1.74 (inactive). For the same molecule, the z-score is 2.16 (inactive) in [8] and 0.425 in assay [9]. Also, the results for the composite z-score in assay [4] and in [10] were -0.854 (inactive) and 0.154, respectively.

In the case of `COc1ccc([Si](C)(C)[C@@H]2[C@@H](CCn3cc([C@H](O)c4ccccc4)nn3)O[C@]3(C(=O)N(Cc4cccc(N5C(=O)c6cccc7cccc5c67)c4)c4ccccc43)[C@H]2C)cc1`, the z-score is -0.167 in assay [1]; 1.33 (inactive) in assay [2]; -2.01 (inactive) in assay [3]; 0.106 (inactive) in assay [5]; 2.11 (inactive) in assay [6]; -0.494 (inactive) in assay [7]. In addition, the z-score is -0.787 (inactive) in assay [8] and -1.19 in assay [9]. The composite z-score is 0.736 (inactive) in assay [4] and -0.217 in assay [10].

As to `CCN(CC)c1ccc(N2CC=CC34O[C@@H]5C=CCCOC(=O)C5[C@H]3C(=O)N(CCO)[C@@H]4C2=O)cc1` (stereo not given in full), the z-score in assay [1] was 0.0656; in [2] it was -0.371 (inactive); in assay [3], -0.281 (inactive); in assay [5], 0.469 (inactive); in assay [6] it was -0.106 (inactive); in assay [7], 0.449 (inactive). The z-score was 0.2 (inactive) in assay [8] and 0.553 in assay [9]. Moreover, the composite z-score was -1.3 (inactive) in assay [4] and 0.0074 in [10].

Consider `C=C[C@@H](OC)[C@H](OC(=O)Nc1ccc(OC)cc1)c1ccc(OC)c(O)c1`, for which the z-score in assay [1] is 0.358; in assay [2], -1.19 (inactive); in assay [3], -0.143 (inactive); in assay [5], 0.295 (inactive); in [6], 0.445 (inactive); in assay [7], 0.724 (inactive). Also, the z-score was 0.367 (inactive) in assay [8] and 0.185 in assay [9]. The composite z-score in assay [4] was -0.0589 (inactive); in assay [10] it was 0.431.

Take `COCCCNC(=O)[C@@H]1c2ccccc2C(=O)N(C2Cc3ccccc3C2)[C@H]1c1ccc(CO)cc1`: the z-score was -0.138 in assay [1]; -0.483 (inactive) in assay [2]; 0.354 (inactive) in [3]; 0.388 (inactive) in assay [5]; -0.344 (inactive) in assay [6]; 0.722 (inactive) in assay [7]. The z-score in assay [8] was 0.468 (inactive); in [9] it was 0.653. Moreover, the results for the composite z-score in [4] and in [10] were -0.774 (inactive) and -0.169, respectively.

In the case of `C=C(/C(=C/C[C@H](OC(=O)c1ccncc1)c1cccc(OCCO)c1)c1cnc2ccccc2c1)C(C)C`, the z-score in [1] was -0.982; in [2], -18.5 (active); in assay [3], -1.09 (inactive); in assay [5] it was 0.285 (inactive); in assay [6], -22.1 (active); in assay [7], 0.116 (inactive). The z-score in assay [8] was -0.147 (inactive); in [9], -0.911. Also, the composite z-score in assay [4] was -25.3 (active); in [10], 0.329.

For `COC(=O)C1N=C(c2ccc(OCCCO)cc2)N(c2ccccc2)O1` (stereo not given), the z-score in [1] is 0.863; in [2], -1.41 (inactive); in assay [3], -0.279 (inactive); in assay [5], -1.1 (inactive); in [6], 0.061 (inactive); in assay [7], 0.642 (inactive). Besides, the z-score in assay [8] is -0.0518 (inactive); in [9], 1.22. Also, the composite z-score in assay [4] is -1.24 (inactive); in [10] it was -0.0118.

Consider `C=CCNC(=O)[C@H]1[C@@H]2C(=O)O[C@@H](c3ccccc3)[C@@H](c3ccccc3)N2[C@@H](c2ccc(OCCO)cc2)[C@]12C(=O)N(C(=O)OCCOC)c1ccc(C#Cc3ccc(OC)cc3)cc12`, for which the z-score in assay [1] is -1.14; in assay [2], 0.583 (inactive); in [3], 0.476 (inactive); in [5] it was 2.11 (inactive); in assay [6], 2.22 (inactive); in assay [7], 1.07 (inactive). The z-score in assay [8] was 0.941 (inactive); in [9], 0.637. In addition, the results for the composite z-score in assay [4] and in assay [10] were -2.05 (inactive) and -0.0344, respectively.

In the case of `COC(=O)[C@@]1(Cc2ccc(OC)cc2)[C@H]2c3cc(C(=O)N4CCCC4)n(Cc4ccc(OC(F)(F)F)cc4)c3C[C@H]2CN1C(=O)c1ccccc1`, the z-score in assay [1] is -0.0938; in [2], 1.82 (inactive); in assay [3], -1.43 (inactive); in [5], 0.343 (inactive); in assay [6], 0.755 (inactive); in assay [7] it was -0.0079 (inactive). The z-score was 0.513 (inactive) in assay [8] and -2.54 in assay [9]. The composite z-score in assay [4] was -0.731 (inactive); in assay [10] it was 0.0479.
